Screening results from PubChem BioAssay.
ANO1 activ = mouse TMEM16A channel activation, primary screen | Q8BHY3 | B-score at 10 µM | HEK293 TMEM16A/YFP-H148Q/I152L, iodide quench fluorescence; stronger effect = lower value | 340,000 compounds, 0.3% hits;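 active = fluorescence-ratio B-score plate-corrected deviation score at least 3 library SD below zero, with starting fluorescence score within 5 deviations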;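 note: channel opened by trigger with iodide after compound preincubation; score built on the fluorescence ratio of max minus min over baseline; more negative score means more quench and so TMEM16A activation or potentiation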
Target sequence (Q8BHY3 whole entry, looked up): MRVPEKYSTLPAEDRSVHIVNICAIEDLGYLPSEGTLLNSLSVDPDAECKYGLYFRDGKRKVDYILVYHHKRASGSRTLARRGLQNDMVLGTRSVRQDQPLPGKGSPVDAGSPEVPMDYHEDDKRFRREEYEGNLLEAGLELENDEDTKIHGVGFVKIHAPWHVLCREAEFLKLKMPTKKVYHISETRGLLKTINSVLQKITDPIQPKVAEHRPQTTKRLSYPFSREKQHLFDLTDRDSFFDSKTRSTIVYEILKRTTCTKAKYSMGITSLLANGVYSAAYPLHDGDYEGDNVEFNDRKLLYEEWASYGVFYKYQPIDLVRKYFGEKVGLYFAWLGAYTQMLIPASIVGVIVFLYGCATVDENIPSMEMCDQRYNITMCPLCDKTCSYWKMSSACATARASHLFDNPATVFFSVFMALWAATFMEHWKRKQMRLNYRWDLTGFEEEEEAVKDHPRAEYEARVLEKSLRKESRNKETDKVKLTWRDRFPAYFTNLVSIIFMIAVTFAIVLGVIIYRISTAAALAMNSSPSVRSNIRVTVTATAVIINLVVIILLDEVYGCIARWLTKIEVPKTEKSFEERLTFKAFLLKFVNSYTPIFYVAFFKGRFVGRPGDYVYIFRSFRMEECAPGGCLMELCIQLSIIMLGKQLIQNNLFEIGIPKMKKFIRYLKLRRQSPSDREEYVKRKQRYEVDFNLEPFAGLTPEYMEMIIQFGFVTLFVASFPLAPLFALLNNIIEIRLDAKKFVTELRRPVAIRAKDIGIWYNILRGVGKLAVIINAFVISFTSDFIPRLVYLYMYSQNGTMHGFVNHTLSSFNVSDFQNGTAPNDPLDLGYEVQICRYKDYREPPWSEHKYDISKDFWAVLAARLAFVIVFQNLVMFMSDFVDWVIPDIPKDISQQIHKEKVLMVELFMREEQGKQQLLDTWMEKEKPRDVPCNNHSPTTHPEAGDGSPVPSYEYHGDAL
Kir21 inh = blocks the mouse Kir2.1 inward-rectifier potassium channel; P35561; HEK293-Kir2.1, FluxOR thallium flux fluorescence; stronger effect = lower value; B-score at 10 µM; 310,000 compounds, 0.85% hits; AID 1672;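 active = fluorescence ratio B-score at or below minus 3 SD of library scores, with starting-brightness B-score within 2 SD, cut at about -4.2 in these data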;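 note: channel flux triggered by added potassium and thallium sulfate stimulus; B-score of peak minus minimum fluorescence over baseline after thallium stimulus; more negative B-score means stronger Kir2.1 block with less thallium influx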
CHT PAM = allosteric activators of human choline transporter CHT; Q9GZV3; CHT-expressing cells, membrane potential dye, choline EC20; stronger effect = higher value; LV-AA mutant CHT in HEK293 cells; B-score at 10 µM; 310,000 compounds, 0.49% hits; AID 488977;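 active = initial fluorescence not abnormally high and integrated response B-score, plate-corrected, over 3 SD above library mean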
CHT block = human CHT choline transport inhibition. CHT-expressing cells, membrane potential dye, choline response; stronger effect = lower value. B-score at 10 µM. 310,000 compounds, 0.86% hits;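 active = B-score over 3 SD under the library average, and starting fluorescence ratio not unusually high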;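 note: choline stimulus applied at its EC90 after an EC20 pre-addition; B-score computed on integrated fluorescence ratio after choline addition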
ANO1 block = inhibitors of mouse TMEM16A calcium-activated chloride channel | Q8BHY3 | HEK293 TMEM16A/YFP iodide influx fluorescence, ionomycin | normalized B-score (activity score, 25-100; higher = stronger inhibition) at 10 µM | 310,000 compounds, 1.2% hits | AID 588511;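 active = ratio plate-corrected score three or more library SD toward inhibition, starting fluorescence score within five deviations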;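 note: score derived from kinetic fluorescence span divided by baseline fluorescence per well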
GPR7 antagonist = human neuropeptides B/W receptor 1 antagonism; P48145; GPR7-expressing cells, fluorescence antagonist assay; inhibition, % at 4.4 µM; 290,000 compounds, 1.1% hits; in the data active = inhibition above about 16%, passing the limit was not always enough;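 note: cells stimulated with the agonist NPW; 0% = agonist with vehicle and 100% = vehicle without agonist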
GPR7 antag cf = confirmation of human GPR7 antagonists. shares compounds with GPR7 antagonist. GPR7-expressing cells, calcium fluorescence antagonist mode. inhibition, % at 4.4 µM. 2,400 compounds, 52% hits. AID 1952; in the data active = inhibition above about 24%;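 note: stimulated with the GPR7 agonist NPW; 0% = agonist plus vehicle and 100% = vehicle alone without agonist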
MCHR1 antagonist = MCHR1 (human) antagonism in GPR7 counter-screen. 2,400 compounds, 62% hits. shares compounds with GPR7 antagonist. MCHR1-expressing cells, fluorescence antagonist assay. inhibition, % at 4.4 µM; in the data active = inhibition above about 22%;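 note: 0% = vehicle with agonist and 100% = vehicle without agonist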
* hit, by the source's call; i = inactive; . = no result given. Most compounds without a hit are left out; they make up all but 3.7% or so of the library.

SMILES	ANO1 activ	Kir21 inh	CHT PAM	CHT block	ANO1 block	GPR7 antagonist	GPR7 antag cf	MCHR1 antagonist
O=C(CNC(=S)N(Cc1ccccc1)Cc1ccccc1F)NCCc1ccc(Cl)cc1	i	-1.01	i	i	i	5.8	.	.
Cc1cccc2c(N)c3c(nc12)N(C)CC3	i	0.05	i	i	i	-8.3	.	.
O=C(Nc1cccc(Cl)c1)Nc1cccc(Cl)c1	i	0.3	i	i	i	21.2*	45.6*	64.1*
Cc1c(C(=O)N2CCCCC2C)sc2ncnc(N3CCc4ccccc4C3)c12 (stereo not given)	i	-0.23	i	i	i	26.8*	20.3	34.7*
CC(O)CNCCCOc1ccc(Cl)cc1C(C)(C)C (stereo not given)	i	-6.19*	i	i	i	21.3*	38.4*	45.5*
Cc1ccc(C)c(-n2c3nc(=O)[nH]c(=O)c-3cc3cc([N+](=O)[O-])ccc32)c1	i	.	i	i	i	22.1*	41.8*	42.7*
CCn1c(COc2ccccc2)nnc1SCC(=O)NC1CCCCC1	i	0.64	i	i	i	12.6	.	.
Cc1sc2nc[nH]c(=S)c2c1-c1ccccc1	i	-0.17	i	i	i	27.4*	-2.1	7.3
Cc1cccc(CSCCNC(=O)CSCc2ccc([N+](=O)[O-])cc2)c1	i	-0.89	i	i	i	53.1*	35.8*	73.1*
O=c1ccc2ccc(OCc3nnc(-c4ccccc4Br)o3)cc2o1	i	-0.81	i	i	i	17.6	.	.
CCCCN(C)C(=O)c1nc2ccccn2c1CN1CCN(C/C=C/c2ccccc2)CC1	i	0.9	i	i	i	26.3*	29.4*	20.8
Cc1ccccc1SC1CCN(Cc2nc(C3CC3)no2)CC1	i	0.23	i	i	i	12.2	.	.
CSc1nnc(-c2ccccc2Cl)n1N	i	-0.25	i	i	i	24.0*	-10.4	-2.7
COc1ccc2nc(C)c3c(c2c1)OC(C)C3 (stereo not given)	i	-0.03	i	i	i	-15.5	.	.
O=C1N(c2ccccc2)C[C@@H]2C[C@@H](c3cc4ccccc4o3)N3CCC[C@@]123	i	1.46	.	.	.	25.3*	22.8	14.7
COc1ccc(-c2noc(COc3ccc4ccccc4c3Br)n2)cc1OC	i	-0.84	i	i	i	21.0*	-3.3	-4.7
Cc1cc(C)n(CC(=O)NC2CCCCC2C)c(=O)c1C#N (stereo not given)	i	0.33	i	i	i	.	.	.
CC(=O)N(Cc1ccccc1)C1CC(=O)N(Cc2ccccc2)C1=O (stereo not given)	i	.	.	.	.	.	.	.
COc1ccc(-c2n[nH]c(C(F)(F)F)c2-c2cc3ccccc3o2)c(O)c1	i	1.98	i	i	100*	29.1*	31.7*	71.4*
COc1ccc(Nc2ccc(Nc3ccc(OC)cc3)nn2)cc1	i	-0.26	i	i	i	92.0*	84.6*	88.8*
Fc1ccccc1NC(=S)NCc1ccc2c(c1)OCO2	i	-0.08	i	i	i	31.2*	19.4	6.5
CC(=O)Nc1ccc(S(=O)(=O)NCc2nc(-c3cccc(C)c3)no2)cc1	i	-0.68	i	i	i	24.4*	-0.2	0.5
O=[N+]([O-])c1ccc(Cl)c(S(=O)(=O)Nc2ccc(-c3ccc(N4CCCC4)nn3)cc2)c1	i	-0.05	i	i	i	.	.	.
Cc1cccc(C)c1NC(=O)N1CCC(n2cnc3ccccc32)CC1	i	-0.38	i	i	i	-12.4	.	.
Cc1cc2nc(/N=C(\N)NC(=O)C(C)C)nc(C)c2cc1C	i	-0.19	i	i	i	-10.1	.	.
SMILES	ANO1 activ	Kir21 inh	CHT PAM	CHT block	ANO1 block	GPR7 antagonist	GPR7 antag cf	MCHR1 antagonist
O=[N+]([O-])c1cccc(S(=O)(=O)NCC2CC3CCC2C3)c1 (stereo not given)	i	0.1	i	i	i	37.9*	-1.6	-8.7
CC(OC(=O)c1cc(=O)[nH]c2ccccc12)C(=O)N1C(C)CCCC1C (stereo not given)	i	.	.	.	.	.	.	.
O=C(COc1cccc(NC(=O)c2cccc([N+](=O)[O-])c2)c1)c1ccc(F)cc1	i	0.27	i	i	i	29.1*	35.3*	69.9*
COc1ccc(CN2CCN(CC(O)Cn3c4ccccc4c4ccccc43)CC2)cc1 (stereo not given)	i	-4.42*	i	i	i	23.1*	46.7*	67.9*
CC(=O)OCC=C1CCC2C3CC(C)C4=CC(=O)CCC4(C)C3C(O)CC12C (stereo not given)	i	.	.	.	.	.	.	.
COc1ccc(NC(=S)NNC(=O)C2CC2c2ccc(C)cc2)cc1 (stereo not given)	i	-0.03	i	i	i	0.9	.	.
O=[N+]([O-])c1ccc(OCCOCCOc2ccc([N+](=O)[O-])cc2)cc1	i	0.63	i	i	i	7.3	.	.
Cc1ccc(Cl)cc1N1CCN(CC(=O)Nc2ccc(CN3CCCCC3)cc2)CC1	i	-0.18	i	i	i	23.9*	28.1*	55.6*
COc1cc(C(=S)N2CCOCC2)ccc1OC(=O)c1ccc(Br)cc1	i	1.1	i	i	i	41.5*	65.8*	81.0*
Cc1ccc(Sc2ccc(C(=O)N3CCOCC3)cc2[N+](=O)[O-])cc1	i	0.79	i	i	i	-4.0	.	.
Fc1cccc(CSc2nc3ncccc3[nH]2)c1	i	-0.18	i	i	i	-16.1	.	.
Fc1ccccc1-c1nnc2ccc3ccccc3n12	i	1.44	i	i	i	-7.3	.	.
CCOC(=O)c1c(N)sc2c(OCC)c(Br)ccc12	i	-0.32	i	i	i	24.0*	29.3*	27.9*
CN(C)c1ccc(/C=C(\C#N)C(=O)Nc2nc3c(s2)CCN(Cc2ccccc2)C3)cc1	i	-3.75	i	i	i	26.0*	33.3*	31.2*
O=C(Nc1cccc(F)c1)Nc1cccc(Cl)c1	i	-0.02	i	i	i	34.5*	39.6*	55.3*
Cc1ccccc1NC(=O)C1CCCN(c2ncnc3onc(-c4ccc(F)cc4)c23)C1 (stereo not given)	i	0.24	i	i	i	27.8*	28.2*	14.6
COc1ccc(NC(=O)CN(C)C(=O)c2c(-c3c(F)cccc3Cl)noc2C)cc1	i	0.39	i	i	i	.	.	.
CC(C)[C@H](NC(N)=O)C(=O)Nc1ccc(F)c(Cl)c1	i	2.3	i	i	i	22.3*	3.1	13.9
O=C1C2C3C=CC(C3)C2C(=O)N1c1ccncc1 (stereo not given)	i	-1.24	i	i	i	-14.9	.	.
